Measurements taken from PubChem BioAssay (NCI).
This is part of a sample that, as a whole, favours compounds with a hit. Of some 83,000 tested, about 20% had one in any assay.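 Single-dose data. Exposure time 48 hours. Values below 10 considered active.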 Calls of active or inactive are those of the source.

Experiments:
Test in all cases: NCI-60 one-dose screen, 48 h (100 = growth as untreated, 0 = no growth, -100 = all killed)
Details in all cases: 10 µM unless noted
T-47D breast = system: T-47D breast
BT-549 breast = system: BT-549 breast
MDA-MB-435 melanoma = system: MDA-MB-435 melanoma
SW-620 colon = system: SW-620 colon
MCF7 breast = system: MCF7 breast
HCT-116 colon = system: HCT-116 colon
HCC-2998 colon = system: HCC-2998 colon
KM12 colon = system: KM12 colon
MDA-MB-468 breast = system: MDA-MB-468 breast

Measured: growth

Cn1cc(-c2cc(N)n3nc(-c4cn(C)c5ccc(Cl)cc45)cc3n2)c2ccccc21
inactive: T-47D breast 101% | BT-549 breast 118% | MDA-MB-435 melanoma 101% | SW-620 colon 114% | MCF7 breast 98.8% | HCT-116 colon 104% | HCC-2998 colon 105% | KM12 colon 109% | MDA-MB-468 breast 96.4%

Nc1nnc(-c2c[nH]c3ncc(Br)cc23)c(-c2c[nH]c3ccc(F)cc23)n1
inactive: T-47D breast 38.2% | BT-549 breast 54.4% | MDA-MB-435 melanoma 26% | SW-620 colon 20.9% | MCF7 breast 18.6% | HCT-116 colon 26% | HCC-2998 colon 45.9% | KM12 colon 30.5% | MDA-MB-468 breast 13.1%

COc1ccc(N2N=C(c3ccc4c(c3)OCO4)CC2c2cccc(NC(=O)CCNS(=O)(=O)c3ccc(Cl)cc3)c2)cc1 (centres undefined)
active: MCF7 breast 8.85% | HCC-2998 colon 8.63%
inactive: T-47D breast 28.9% | BT-549 breast 34.5% | MDA-MB-435 melanoma 41.1% | SW-620 colon 55.8% | HCT-116 colon 26.9% | KM12 colon 21.2% | MDA-MB-468 breast 10.1%

Cc1ccc(/C=C/c2n(Cc3ccc4ccccc4c3)c3ccccc3[n+]2Cc2ccc3ccccc3c2)cc1
active: T-47D breast -51.1% | BT-549 breast -69.9% | MDA-MB-435 melanoma -78.2% | SW-620 colon -75.1% | MCF7 breast -78.3% | HCT-116 colon -40.8% | HCC-2998 colon -87.3% | KM12 colon -88.5% | MDA-MB-468 breast -78.6%

COc1ccc(C(SCCNCc2cc(N(C)C)ccn2)(c2ccccc2)c2ccccc2)cc1
active: T-47D breast -9.47% | BT-549 breast -13.4% | MDA-MB-435 melanoma -53.7% | SW-620 colon -50.5% | MCF7 breast -48.5% | HCT-116 colon -27% | HCC-2998 colon -81.9% | KM12 colon -9.54% | MDA-MB-468 breast -58.2%

CCS(=O)(=O)N1CCCC(C(=O)Nc2nc3ccc(NC(=O)c4ccc(F)c(OC)c4F)cc3s2)C1 (centres undefined)
active: T-47D breast 7.96% | MDA-MB-468 breast 7.13%
inactive: BT-549 breast 13.2% | MDA-MB-435 melanoma 53.8% | SW-620 colon 88.7% | MCF7 breast 30.1% | HCT-116 colon 41% | HCC-2998 colon 86.9% | KM12 colon 61.6%

Cc1ccc(C(=O)C(c2c[nH]c3ccccc23)c2c[nH]c3ccccc23)cc1
inactive: T-47D breast 45.7% | BT-549 breast 69.1% | MDA-MB-435 melanoma 19.4% | KM12 colon 26.1% | MDA-MB-468 breast 26%
active: SW-620 colon 0.879% | MCF7 breast 9.47% | HCT-116 colon -62.3% | HCC-2998 colon 4.87%

C=C1CC[C@@H]2[C@]3(C)COC(c4ccco4)O[C@@H]3CC[C@@]2(C)[C@@H]1C/C=C1/C(=O)OCC1OC(C)=O (some centres undefined)
inactive: T-47D breast 45.5% | MDA-MB-435 melanoma 31.9% | MCF7 breast 13.4% | HCC-2998 colon 31.8% | KM12 colon 52.4%
active: BT-549 breast -4.43% | SW-620 colon -8.09% | HCT-116 colon -52% | MDA-MB-468 breast -2.37%

Cc1cccc(NC(=O)CN2CCN(c3ncnc4c3cnn4-c3ccccc3)CC2)c1
inactive: T-47D breast 72.1% | BT-549 breast 89.9% | MDA-MB-435 melanoma 93.4% | SW-620 colon 92% | MCF7 breast 74.8% | HCT-116 colon 58.6% | HCC-2998 colon 107% | KM12 colon 90.4% | MDA-MB-468 breast 89.2%

CC(=O)OC[C@@]1(C)C2CC[C@]3(C)C(CC=C4C5CC(C)(C)CC[C@]5(C(=O)Nc5ccc(Br)cc5)CC[C@]43C)[C@@]2(C)C[C@@H](OC(C)=O)[C@@H]1OC(C)=O (some centres undefined)
inactive: T-47D breast 16.5% | BT-549 breast 43.7% | MDA-MB-435 melanoma 47.8% | SW-620 colon 39.9% | MCF7 breast 28.2% | HCT-116 colon 24.6% | HCC-2998 colon 38% | KM12 colon 46.4%
active: MDA-MB-468 breast 4.65%

O=c1[nH]c2ccccc2cc1CSc1nccc(-c2ccc3ccccc3c2)n1
inactive: T-47D breast 41.8% | BT-549 breast 44.8% | MDA-MB-435 melanoma 17.3% | SW-620 colon 51.2% | MCF7 breast 47% | HCT-116 colon 41.7% | HCC-2998 colon 83.5% | KM12 colon 69.6%
active: MDA-MB-468 breast -17.2%

O=C(CCN1C(=O)/C(=C/c2ccc(F)cc2)SC1=S)N1CCOCC1
active: MDA-MB-468 breast -11.2%
inactive: T-47D breast 24.4% | BT-549 breast 62.6% | MDA-MB-435 melanoma 73.5% | SW-620 colon 61.9% | MCF7 breast 48.1% | HCT-116 colon 55.5% | HCC-2998 colon 113% | KM12 colon 76%

CN(C)c1ccnc(CNCCSC2(c3ccc(C(F)(F)F)cc3)c3ccccc3C=Cc3ccccc32)c1
active: T-47D breast -60.8% | BT-549 breast -6.19% | MDA-MB-435 melanoma -78.3% | SW-620 colon -82.8% | MCF7 breast -89.2% | HCT-116 colon -37.8% | HCC-2998 colon -93.9% | KM12 colon -31.5% | MDA-MB-468 breast -57.7%

CCCCCCCCOc1cccc(S(=O)(=O)Nc2ccc(C)cc2C(=O)O)c1
inactive: T-47D breast 105% | BT-549 breast 115% | MDA-MB-435 melanoma 98.5% | SW-620 colon 96.5% | MCF7 breast 89.8% | HCT-116 colon 85.1% | HCC-2998 colon 119% | KM12 colon 96.9% | MDA-MB-468 breast 81.8%

COc1cc2c(c(OC)c1OC)C(=O)CC(c1cccc(NC(=O)c3cc(NC(=O)[C@H](C)N)ccc3Cl)c1)O2 (some centres undefined)
inactive: T-47D breast 18.5% | SW-620 colon 18.5% | MCF7 breast 13.8% | HCT-116 colon 23.4% | HCC-2998 colon 81% | KM12 colon 41.7%
active: BT-549 breast -5.64% | MDA-MB-435 melanoma 2.82% | MDA-MB-468 breast 9.2%

COc1cc(NC(=O)c2cccc(C3CCc4c(cc(OC)c(OC)c4OC)O3)c2)cc(OC)c1OC (centres undefined)
active: BT-549 breast -6.89% | MDA-MB-435 melanoma 2.46% | MCF7 breast 3.71% | HCT-116 colon 8.03% | KM12 colon 0.726%
inactive: T-47D breast 14.5% | SW-620 colon 46.1% | HCC-2998 colon 64.8% | MDA-MB-468 breast 29.3%

Cn1cc(-c2nc(N)nnc2-c2c[nH]c3ccc(Br)cc23)c2cc(Br)cnc21
inactive: T-47D breast 34.6% | SW-620 colon 20.8%
active: BT-549 breast -33.4% | MDA-MB-435 melanoma -20.8% | MCF7 breast 3.81% | HCT-116 colon -37.1% | HCC-2998 colon 1.16% | KM12 colon 5.44% | MDA-MB-468 breast 1.62%

Cc1ccc(NCC(=O)Cn2cc(COc3ccc(C=Nc4cnc5ccccc5c4)cc3)nn2)cc1
inactive: T-47D breast 105% | BT-549 breast 115% | MDA-MB-435 melanoma 113% | SW-620 colon 113% | MCF7 breast 102% | HCT-116 colon 110% | HCC-2998 colon 101% | KM12 colon 105% | MDA-MB-468 breast 100%

N/C(=N\c1nc2ccccc2s1)NC(=O)Nc1ccccc1Br
inactive: T-47D breast 45.3%
active: BT-549 breast -7.4% | MDA-MB-435 melanoma -63.9% | SW-620 colon 5.64% | MCF7 breast 8.24% | HCT-116 colon -51.4% | HCC-2998 colon -21% | KM12 colon -48.2% | MDA-MB-468 breast -29.3%

CC(=O)Nc1ccc(-c2nc3cc(-c4ccc(O)cc4)ccc3n2C)cc1
inactive: T-47D breast 50.8% | BT-549 breast 65.6% | MDA-MB-435 melanoma 50.2% | SW-620 colon 66% | MCF7 breast 24.7% | HCT-116 colon 29% | HCC-2998 colon 58.9% | KM12 colon 57.8% | MDA-MB-468 breast 58.3%

CCC(C)(C)c1ccc(OCCCCN2CCN(c3ccncc3)CC2)cc1
inactive: BT-549 breast 27% | MDA-MB-435 melanoma 39.2% | KM12 colon 37.4%
active: T-47D breast -41.6% | SW-620 colon 2.87% | MCF7 breast -23.1% | HCT-116 colon 8.09% | HCC-2998 colon -5.55% | MDA-MB-468 breast -67.2%

Cc1ccc(-n2c(-c3cc4ccccc4nc3Cl)noc2=O)cc1
inactive: T-47D breast 63.9% | BT-549 breast 81.1% | SW-620 colon 68.9% | MCF7 breast 64.5% | HCT-116 colon 86% | HCC-2998 colon 90.9% | KM12 colon 55% | MDA-MB-468 breast 16.2%
active: MDA-MB-435 melanoma 6.44%

O=C(c1ccc(Cl)cc1)c1ccc(OCCCN2CCN(c3ccncc3)CC2)cc1
inactive: T-47D breast 29% | BT-549 breast 26.9% | MDA-MB-435 melanoma 41.4% | SW-620 colon 19.5% | MCF7 breast 13.6% | HCT-116 colon 17.4% | HCC-2998 colon 64.9% | KM12 colon 57.9%
active: MDA-MB-468 breast -16.8%

COc1ccc(NC(=O)Cn2c(O)c(N=Nc3ccc(S(N)(=O)=O)cc3)c3ccccc32)cc1
inactive: T-47D breast 66.5% | BT-549 breast 15.8% | MDA-MB-435 melanoma 53% | SW-620 colon 25.2% | MCF7 breast 31.2% | HCC-2998 colon 18% | KM12 colon 26.3% | MDA-MB-468 breast 22.3%
active: HCT-116 colon 3.37%

Cn1cc(-c2nc(N)nnc2-c2c[nH]c3ccc(Br)cc23)c2cccnc21
inactive: T-47D breast 62.5% | BT-549 breast 33.9% | MDA-MB-435 melanoma 12% | SW-620 colon 39.9% | MCF7 breast 21.4% | HCT-116 colon 21.2% | HCC-2998 colon 77% | KM12 colon 33.9% | MDA-MB-468 breast 44.6%

CC(=O)OCC1OC(OC2C(COC(C)=O)OC(n3cc(COc4ccc5ccc(=O)oc5c4)nn3)C(OC(C)=O)C2OC(C)=O)C(OC(C)=O)C(OC(C)=O)C1OC(C)=O (centres undefined)
inactive: T-47D breast 103% | BT-549 breast 101% | MDA-MB-435 melanoma 101% | SW-620 colon 106% | MCF7 breast 90.9% | HCT-116 colon 106% | HCC-2998 colon 108% | KM12 colon 103% | MDA-MB-468 breast 108%
